Source: PubChem BioAssay
DT40 TDP1 CPT = growth inhibition of DT40 Tdp1-/-;hTDP1 cells with camptothecin (screen for TDP1 inhibitors); chicken DT40 Tdp1-/-;hTDP1 cells + 20 nM CPT, ATP luminescence, 48 h; Potency, µM (titrated, usually from 46.2 µM), without a hit: at the top dose activity change, negative = growth inhibition, hits mostly inhibitors; 420,000 compounds, 12% hits; further: potency means the concentration at half of the fitted maximal effect; nearly all actives have a fitted effect of over 55% in size
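Chicken DT40 Tdp1-/- cells complemented with human TDP1, 400 cells/well, exposed to compounds plus 20 nM camptothecin for at least 48 h at 37 C; viability read as ATP content by CellTiter-Glo luminescence.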
HT1080 IDH1KD tx = HT-1080 IDH1 knockdown cell toxicity (counter line) | HT-1080 IDH1 knockdown viability, ATP luminescence, 48 h | AID 686971 | Potency, µM (series often up to 46.1 µM), for inactives: at the highest dose activity, negative = toxicity, hits mostly cytotoxic | 360,000 compounds, 2% hits;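 further: potency means the concentration at half of the fitted maximal effect; 0% = DMSO wells and -100% = cell-free medium wells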
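Luminescent ATP read-out (CellTiter-Glo, 10 min at room temperature) after 48 h compound exposure at 37 °C gave viability of IDH1-knockdown HT-1080 cells. Activity was normalised to DMSO and cell-free wells, then fitted as concentration-response curves.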
DT40 TDP1 no CPT = qHTS for Inhibitors of human tyrosyl-DNA phosphodiesterase 1 (TDP1): qHTS in cells in absence of CPT. 420,000 compounds, 15% hits. DT40 Tdp1-/- hTDP1 cells, no CPT, ATP luminescence, 48 h. Potency, µM (series often up to 46.2 µM), for the others: top-dose activity change, negative = growth inhibition, usual class: inhibitors; further: potency means the concentration at half of the fitted maximal effect; nearly all actives have a fitted effect of over 55% in size
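Chicken DT40 Tdp1-/- cells complemented with human TDP1, screened without camptothecin (DMSO vehicle only), 400 cells/well. Compounds pin-transferred, cells incubated at 37 °C for at least 48 hr. Growth read as ATP-dependent luminescence (CellTiter-Glo, 30 min at RT).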
IL1B secr inh = inflammasome signaling inhibition, IL-1 beta readout; activity change, % at 57.5 µM; 360,000 compounds, 4.7% hits; THP-1 LPS/ATP IL-1B secretion, AlphaLISA, 16 h; active compounds read low; in the data active means activity change below about -50%; inconclusive means mostly about -30% to -49%
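THP-1 cells pretreated 1 hr with compounds (up to 57.5 uM final), then stimulated with LPS (250 ng/mL final) plus ATP (1.25 mM final); secreted IL-1B measured by AlphaLISA after 16 hr, decreased signal indicating inhibition.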
HT1080NT lethal = kills 2HG-producing HT-1080-NT fibrosarcoma cells; Potency, µM (highest dose often 46.1 µM), for the others: top-dose activity, negative = less viability, actives largely listed as cytotoxic; 360,000 compounds, 1.6% hits; HT-1080-NT fibrosarcoma viability, CellTiter-Glo ATP luminescence, 48 h;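 further: NT is the 2HG producing partner of a matched IDH1 knockdown line; potency means the concentration at half of the fitted maximal effect; 0% = DMSO-treated cells and -100% = media-only wells without cells; nearly all actives have a fitted effect of over 55% in size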
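Viability by CellTiter-Glo luminescence after 48 h compound exposure at 37C of HT-1080-NT cells (750/well, RPMI, 5% FBS). % activity scaled between DMSO wells and medium-only wells, then curve-fitted and categorized by curve class.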
* marks the source's active call; other numbers are inactive results; ? = inconclusive; nt = no result shown; [ ] = remark or other dose. Rows were chosen to be rich in hits. Some 19% of all compounds tested hit in one or more screens of this group. Unless noted, the call rests on the fitted dose curve; in most records, active means well fitted curve in the direction sought with a large enough effect; inconclusive means small, poorly fitted or top-dose-only effect, or another doubt; inactive means no such curve, though single readings can be large; an effect the other way counts as inactive or inconclusive. Unless noted, on the % scale 0 is the no-effect control and ±100 the full control effect.

SMILES | DT40 TDP1 CPT | HT1080 IDH1KD tx | DT40 TDP1 no CPT | IL1B secr inh | HT1080NT lethal
Cn1c(=O)n(C)c2cc(N3CCCCC3)c(NC(=O)c3ccc(Cl)cc3)cc21 | -2.6% | nt | -5.8% | nt | nt
O=C(Nc1cc(-c2nc3cc(Cl)ccc3o2)ccc1Cl)c1cccc2ccccc12 | 1.1% | nt | -6.9% | nt | nt
NS(=O)(=O)c1ccc(NC(=O)COc2ccc(C(=O)c3ccc(F)cc3)cc2)cc1 | ? | -18.5% | 11.6µM* | ? | -12.1%
C[C@@H]1CN([C@@H](C)CO)C(=O)CCCn2nncc2CO[C@@H]1CN(C)S(=O)(=O)c1ccccc1F | 6.7% | 2.8% | -18.6% | -14.4 | -2.1%
O=C(Nc1ccc([N+](=O)[O-])cc1)c1ccccc1 | -1.8% | 1.1% | -14.7% | -0.8 | -1.3%
O=C(O)Cn1ccc2cc(S(=O)(=O)N3CCCCCC3)ccc21 | 0.5% | 9.1% | 3.6% | 11.8 | 17.7%
O=C(c1ccc(CS(=O)Cc2ccc(Cl)cc2)o1)N1CCN(c2ccc(F)cc2)CC1 (stereo unspecified) | ? | -10.6% | -2.7% | ? | -19.5%
COc1ccc(OC)c(Nc2cc(C)c3ccccc3n2)c1 | ? | ? | ? | -5.7 | ?
[O-][n+]1c2ccccc2cc2ccccc21 | ? | -0.9% | 9.2µM* | -12.1 | -2.1%
CCc1ccc2c(c1)NC(c1cccs1)=NC(c1ccc(F)cc1)=N2 | 23.1µM* | nt | 23.1µM* | nt | nt
CC(C)c1ccc(S(=O)(=O)/N=C2/C=C(Sc3ncn[nH]3)C(=O)c3ccccc32)cc1 | 2.59µM* | 4.61µM* | 3.26µM* | -100.1* | 2.91µM*
Cc1oc2cc3c(C(=O)N4CCCCC4)c(C)oc3cc2c1C(=O)N1CCCCC1 | ? | 3.3% | 18.4µM* | 20.9 | 7.1%
Cn1nccc1NC(=O)CSCC(=O)O | 6.1% | 8.6% | 0.6% | nt | 19.4%
O=Cc1cccn1-c1ccc(O)cc1 | -25.9% | 19.6% | -43.9% | 13.0 | 18.6%
Cc1nnc(SC(C)C(=O)NC2CCCc3ccccc32)n1-c1ccccc1 (stereo unspecified) | 0.3% | 7.7% | -11.9% | -4.7 | 10.4%
CCN(CC(=O)Nc1c(F)cccc1F)C(=O)c1cccc(-n2cccc2)c1 | ? | 5.9% | -21.5% | -13.9 | -0.5%
Cc1csc(NC(C)c2nc3cc(C(F)(F)F)ccc3n2CCOCCO)n1 (stereo unspecified) | ? | 1.6% | -22.6% | 8.1 | 4.1%
Cc1cc(NC(=O)CCC(=O)N(Cc2cccnc2)C(C(=O)NC(C)(C)C)c2ccccc2Cl)no1 (stereo unspecified) | 9.8% | 0.5% | -7.6% | -1.1 | -0.5%
COc1ccc(N2CCN(C(=O)CSCc3ccc(C)cc3)CC2)cc1 | 20.6µM* | nt | 18.4µM* | nt | nt
COc1ccc(NC(=O)CSc2nc3sc(C)cc3c(=O)n2C)c(OC)c1 | ? | -12.6% | 18.4µM* | 36.7 | ?
CC1OC(=O)c2cc3ccccc3nc21 (stereo unspecified) | 3.0% | -0.7% | 2.5% | 3.8 | 9.0%
COc1ccc(N2CCC(CNC(=O)Nc3ccc(Cl)cc3)C2)cc1 (stereo unspecified) | ? | -2.5% | 18.4µM* | -19.5 | -17.8%
COc1ccc(-c2csc(C(O)c3ccc(F)c(F)c3)n2)cc1 (stereo unspecified) | 18.4µM* | ? | 13µM* | 6.0 | -17.5%
